Reference: PubChem BioAssay (NCATS)
Results filed as inconclusive are left out. Calls of active or inactive are those of the source. Calls come from the whole dose curve; as a rule, active = well fitted inhibition curve with a large enough effect; inconclusive = small, poorly fitted or top-dose-only effect; inactive = flat fitted curve, though single readings scatter. Peptide text beside a SMILES is read from it.
Potency is the fitted concentration of half-maximal effect.

Each compound was assayed on W2 (assay: qHTS profiling for inhibitors of Plasmodium falciparum proliferation (AID 504749; note: nearly all actives have a fitted effect of over 60% in size;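 for activity, negative = inhibition: 0% = DMSO vehicle and full inhibition = artemisinin control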)). Settings: P. falciparum in erythrocytes, SYBR Green DNA, 72 h; series mostly up to 28.7 µM; activity, negative = inhibition: at the top concentration.
How it was run: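 Readout was DNA-dye fluorescence from lysed cultures, ex 485/em 535 nm. Parasitized red cells had grown 72 h with compound; data scaled between 0.29 uM artemisinin and DMSO wells and corrected using vehicle-only plates.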
With `C[C@]12O[C@H](C[C@]1(O)CO)n1c3ccccc3c3c4c(c5c6ccccc6n2c5c31)CNC4=O` the Potency was 239 nM (active).
In the case of `CC(NNC(=O)c1ccccc1)c1ccccc1` (stereo not given), the “activity, negative = inhibition” value is reported as 0.851% (inactive).
For `CCCCCCCC/C=C\CCCCCCCC(=O)O`, the “activity, negative = inhibition” value was -5.54% (inactive).
In the case of `Cc1cn([C@H]2C[C@H](O)[C@@H](CO)O2)c(=O)[nH]c1=O`, the “activity, negative = inhibition” value is reported as -1.16% (inactive).
In the case of `CC1=C(/C=C/C(C)=C/C=C/C(C)=C/C=C/C=C(C)/C=C/C=C(C)/C=C/C2=C(C)C(=O)CCC2(C)C)C(C)(C)CCC1=O`, the “activity, negative = inhibition” value is reported as 13% (inactive).
`Oc1cc(O)c2c(c1)OC(c1ccc(O)c(O)c1)C(O)C2` (stereo not given) was tested, and the “activity, negative = inhibition” value was -15% (inactive).
With `Cc1cc(C(=O)NNCc2ccccc2)no1` the “activity, negative = inhibition” value was -0.66% [at 12.8 µM] (inactive).
With `CCCC(=O)O[C@]1(C(=O)CCl)[C@H](C)C[C@@H]2[C@H]3CCC4=CC(=O)C=C[C@]4(C)[C@@]3(F)C(=O)C[C@@]21C` the Potency was 1510 nM (active).
For `COc1cc(-c2ccc(-[n+]3nc(-c4ccccc4)nn3-c3ccc([N+](=O)[O-])cc3)c(OC)c2)ccc1-[n+]1nc(-c2ccccc2)nn1-c1ccc([N+](=O)[O-])cc1`, the Potency was 12000 nM (active).
`CCNC(=O)[C@@H]1CCCN1C(=O)[C@H](CCCN=C(N)N)NC(=O)[C@H](CC(C)C)NC(=O)[C@@H](Cc1c[nH]c2ccccc12)NC(=O)[C@H](Cc1ccc(O)cc1)NC(=O)[C@H](CO)NC(=O)[C@H](Cc1c[nH]c2ccccc12)NC(=O)[C@H](Cc1cnc[nH]1)NC(=O)[C@@H]1CCC(=O)N1` was tested, and the Potency was 849 nM (active).
`C[C@@H]1CCC2[C@@H](C)[C@@H](O)O[C@@H]3O[C@@]4(C)CC[C@@H]1[C@@]23OO4` (stereo not given in full) was tested, and the Potency was 0.5 nM (active).
In the case of `CC(=O)N[C@@H](CC(=O)O)C(=O)N[C@@H](CCC(=O)O)C(=O)O` (Ac-Asp-Glu-OH), the “activity, negative = inhibition” value is reported as -4.37% (inactive).
In the case of `COC(F)(F)C(Cl)Cl`, the “activity, negative = inhibition” value is reported as 2.43% (inactive).
In the case of `CC(C)=O`, the “activity, negative = inhibition” value is reported as 0.606% (inactive).
In the case of `CC1=C(/C=C/C(C)=C/C=C/C(C)=C/CO)C(C)(C)CCC1`, the Potency is reported as 7570 nM (active).
In the case of `CCOc1ccc(N=Nc2ccc(N)cc2N)cc1`, the “activity, negative = inhibition” value is reported as -28.9% (inactive).
In the case of `O=C1CSC2(CCN(CCCN3c4ccccc4Sc4ccc(Cl)cc43)CC2)N1`, the Potency is reported as 4780 nM (active).
In the case of `CCN(CC)Cc1cc(Nc2ccnc3cc(Cl)ccc23)ccc1O`, the Potency is reported as 51 nM (active).
`C=C1C(=CC=C2CCC[C@@]3(C)[C@@H]2CC[C@H]3[C@H](C)CCCC(C)C)C[C@@H](O)C[C@@H]1O` was tested, and the Potency was 9530 nM (active).
With `COC(=O)CCC(=O)CN` the “activity, negative = inhibition” value was -12.3% (inactive).
